From PubChem BioAssay
GLP-1R agonist – GLP-1 receptor (human) agonism; Potency, µM (doses to about 45.6 µM), for the others: at the highest dose activation, most hits filed as activators; HEK293 GLP-1R CRE-luciferase, luminescence, 4-6 h; cells express a hypersensitive GLP-1R form; 0.007% of 380,000 active; AID 624172; note: % of control where 0% means no effect
ALOX12 inh – inhibitors of human 12S-lipoxygenase ALOX12 | AID 1671190 | P18054 | Potency, µM (titrated, usually from 108 µM), for inactives: at the top dose activity change, negative = inhibition, most hits filed as inhibitors | 1.1% of 580,000 active | purified 12hLO, xylenol orange hydroperoxide absorbance; note: % is set by controls: 0 for no effect and ±100 for the full control effect
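Purified human 12hLO at 150 nM in 25 mM Hepes, 0.01% Triton X-100, pH 7.0, preincubated 15 min at room temperature with compound. Reaction started with 40 uM arachidonic acid, 30 min at room temperature. Hydroperoxide measured by Fe-xylenol orange, 573/405 nm absorbance ratio.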
PTHR1 agonist – activates the human parathyroid hormone receptor PTHR1; Q03431; HEK293 GP2 PTHR1 cells, GloSensor cAMP luminescence, 1 h; Potency, µM (highest dose often 115 µM), for inactives: at the top dose activation, most hits filed as activators; 0.075% of 410,000 active; AID 743266; note: nearly all actives have a fitted effect of over 55% in size
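HEK-293-derived GP2 cells expressing PTHR1 and a GloSensor cAMP reporter, 3,000/well, plated overnight, given luciferin plus IBMX (each 0.5 mM as added) for 1 h at 37 °C, then compound for 1 h at 37 °C. Luminescence was read after 15 min at room temperature.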
GLS inh – inhibitors of human glutaminase (GLS). O94925. GLS enzymatic activity, qHTS titration. Potency, µM (doses to about 45.5 µM), without a hit: at the top dose activity change, negative = inhibition, usual class: inhibitors. 0.21% of 410,000 active. AID 624170; note: % is set by controls: 0 for no effect and ±100 for the full control effect
Target sequence (O94925 whole entry, looked up): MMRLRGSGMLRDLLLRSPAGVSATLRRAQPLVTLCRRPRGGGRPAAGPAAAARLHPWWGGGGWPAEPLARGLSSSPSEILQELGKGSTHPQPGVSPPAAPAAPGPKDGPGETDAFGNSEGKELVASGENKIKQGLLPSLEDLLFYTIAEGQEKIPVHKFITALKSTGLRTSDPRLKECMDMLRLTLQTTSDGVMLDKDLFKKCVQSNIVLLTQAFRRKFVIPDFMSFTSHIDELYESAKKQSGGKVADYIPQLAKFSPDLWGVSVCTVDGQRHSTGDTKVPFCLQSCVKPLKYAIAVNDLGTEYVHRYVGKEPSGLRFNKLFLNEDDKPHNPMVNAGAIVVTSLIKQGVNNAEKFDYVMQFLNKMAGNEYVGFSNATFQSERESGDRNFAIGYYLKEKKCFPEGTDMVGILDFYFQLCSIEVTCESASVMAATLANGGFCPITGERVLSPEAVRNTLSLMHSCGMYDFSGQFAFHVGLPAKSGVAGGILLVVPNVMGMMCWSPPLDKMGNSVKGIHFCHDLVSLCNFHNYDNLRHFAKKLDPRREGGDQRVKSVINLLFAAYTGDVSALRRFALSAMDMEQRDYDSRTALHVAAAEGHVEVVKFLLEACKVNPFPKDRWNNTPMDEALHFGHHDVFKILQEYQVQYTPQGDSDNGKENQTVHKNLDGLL
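hKGA; 45 mM KH2PO4 pH 8.2 + 0.02% Tween-20; cpd via pin tool; 1 mM Gln soln; GluOx/HRP/Amplex Red; RT 30 min; fluor. t0 & final.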
GLP1R inv ag – acts as inverse agonist at human GLP-1 receptor; P43220; Potency, µM (series often up to 38.3 µM), without a hit: at the highest dose activity change, negative = inhibition, actives largely listed as inhibitors; AID 624417; 1.6% of 410,000 active; HEK293 GLP-1R CRE-luciferase, luminescence, 24 h; GLP-1R form is constitutively active; note: % is set by controls: 0 for no effect and ±100 for the full control effect; nearly all actives have a fitted effect of over 55% in size
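Assay principle: reduced luminescence from a cAMP-responsive reporter in HEK293 cells co-expressing a constitutively active GLP-1R. Conditions: 24 hr compound incubation, 37 deg C, 5% CO2.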
GRP78 ERSR act – ER stress response induction in glioma; U87-MG GRP78 promoter luciferase reporter, 16 h; Potency, µM, inactives show at the highest dose activation, most hits filed as activators; 0.02% of 420,000 active; AID 602332; note: series mostly up to about 76 µM; % of control where 0% means no effect; nearly all actives have a fitted effect of over 35% in size
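Stably transfected U87-MG glioma cells carrying a GRP78-based luciferase sensor; 16 h compound incubation. Luminescence end-point read 10 min after Bright-Glo addition at room temperature.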
An asterisk follows results filed as active; i = inactive; ? = inconclusive; . = no result shown; [ ] = remark or other dose. Sampled rows, rich in hits. Any-hit rate of the full collection: about 2.3%. Calls come from the whole dose curve; as a rule, active = well fitted curve in the direction sought with a large enough effect; inconclusive = small, poorly fitted or top-dose-only effect, or another doubt; inactive = no such curve, though single readings can be large; an effect the other way counts as inactive or inconclusive. Potency is the fitted concentration of half-maximal effect.

SMILES	GLP-1R agonist	ALOX12 inh	PTHR1 agonist	GLS inh	GLP1R inv ag	GRP78 ERSR act
c1ccc(C(Cc2nc(-c3ccccn3)no2)c2ccccc2)cc1	-8%	172%	-5%[57.5 µM]	2%	10µM*	-8%
O=C(/C=C/c1ccsc1)c1ccc(O)cc1	.	50µM*	.	.	.	.
CCCCNC(=O)c1ccc(C)c(NC(=O)c2ccccc2)c1	.	0%	.	.	.	.
CCCCCCCC[N+](C)(C)CCCCCCCC	-1%	.	.	-4%	.	-3%
O=S1(=O)CC(N2CC=CC2)CN1C1CCCCC1 (configuration not stated)	9%	-6%	-24%	11µM*	10%	-4%
Cc1cc2nn(-c3ccc(F)cc3)nc2cc1N	0%	9%	-22%	3%	?	-9%
CC(C)C(NC(=O)c1ccc(Cl)cc1)C(C)C	.	-33%	.	.	.	.
CCOC(=O)Nc1ccc2c(c1)N(CCCN(C)C)c1ccccc1CC2	-6%	-21%	i	2%	13µM*	-3%
CC(=O)Nc1sc2c(c1CN1CCN(c3ccc(F)cc3)CC1)CCCC2	-3%	?	-4%[57.5 µM]	8%	7.1µM*	-2%
CC1CCCN(c2nc3c(c(=O)n(C)c(=O)n3C)n2CC(=O)O)C1 (configuration not stated)	.	-9%	.	.	.	.
Nc1ncnc2c1ncn2[C@@H]1O[C@H](COP(=O)(O)OP(=O)(O)OP(=O)(O)OP(=O)(O)OC[C@@H]2O[C@H](n3cnc4c(N)ncnc43)[C@@H](O)[C@H]2O)[C@@H](O)[C@H]1O	.	?	.	.	.	2%
O=C(COC(=O)C1CC2C=CC1C2)Nc1c(Br)cc([N+](=O)[O-])cc1Br (configuration not stated)	-13%	22µM*	-21%	5%	-27%	-5%
Cc1cccc(NC(=O)c2cc(C3CC3)nc3ccccc23)c1C	.	3%	.	.	.	.
O=C(c1ccc(F)cc1Cl)N1CCC2(CC1)NC(=O)N(Cc1ccccc1)C2=O	.	-16%	.	.	.	.
O=C(NC1CC1)[C@@H]1CN(Cc2ccc(Cl)cc2F)C[C@H]1CO	.	45µM*	.	.	.	.
OC(c1cccc(OCc2ccccc2)c1)c1nnc(-c2ccccc2)o1 (configuration not stated)	3%	0%	-26%	0%	10µM*	0%
O=C(/C=C/c1ccc(OCCCF)cc1)N1CCN(Cc2ccccc2)CC1	26%	-1%	-12%	7%	10µM*	5%
CCOC(=O)Cc1csc(NC(=O)NC2(C(F)(F)F)Oc3ccc(Cl)cc3O2)n1 (configuration not stated)	-25%	?	-8%	?	36%	-2%
CCC(=O)N/C(N)=N/c1nc2ccccc2o1	7%	248%	-26%	-1%	-13%	-4%
CCCC1Nc2ccc(C(=O)O)cc2C2C=CCC12 (configuration not stated)	2%	.	-19%	10µM*	-5%	-4%
O=C(c1ccc(Br)cc1)c1cc([N+](=O)[O-])ccc1N1CCOCC1	24%	-24%	-20%	3%	1.4µM*	-3%
CN(C)CCNC(=O)c1cccc2ccc(-c3ccc(-c4ccccc4)cc3)nc12	2%	40µM*	i	-4%	?	10%
COc1ccc(-c2cc(N3CCCC(NC(=O)c4ccc5ncccc5c4)C3)n[nH]2)cc1 (configuration not stated)	.	2%	.	.	.	.
CCOC(=O)CSc1nc2ccc(NC(=O)c3ccc(Cl)cc3)cc2s1	.	-4%	i	-10%	18%	12%
Cc1cccc(Cn2cc(C(=O)Nc3cc(F)ccc3F)ccc2=O)c1	-3%	0%	-16%	-4%	-23%	-5%
SMILES	GLP-1R agonist	ALOX12 inh	PTHR1 agonist	GLS inh	GLP1R inv ag	GRP78 ERSR act
Cc1ccc(S(=O)(=O)N(Cc2ccccc2)c2ccccc2C(=O)NCc2ccco2)cc1	2%	-28%	i	-28%	-2%	-2%
COc1ccc(OS(=O)(=O)CCc2ccccc2)cc1	.	0%	.	.	.	.
O=C(O)C(Cc1c[nH]c2ccccc12)NS(=O)(=O)c1ccc(Cl)c(C(F)(F)F)c1 (configuration not stated)	-1%	40µM*	i	3%	0%	-3%
O=C(O)C(c1c[nH]c2ccc(Cl)cc12)N1CCc2ccccc2C1 (configuration not stated)	.	-5%	.	.	.	.
COc1ccc(Cc2nnc(NN)[nH]c2=O)cc1OC	0%	32%	i	22µM*	-22%	-4%
N#CC1=C(N)OC2=C(C(=O)CC(c3ccccc3)C2)C1c1ccoc1 (configuration not stated)	-3%	-19%	-23%	2%	16%	-5%
COc1ccc(-c2cc3nccn3c(Nc3ncccc3C(N)=O)n2)cc1OC	.	1.4µM*	.	.	.	.
Cc1nc2c(sc3nc(N4CCOCC4)c4c(c32)CC(C)(C)OC4)c(-c2ccc(Cl)cc2)c1C(=O)O	11%	-18%	i	-2%	4.5µM*	-1%
O=C(Cc1cccs1)Nc1ccc(S(=O)(=O)N2CCCCC2)cc1	7%	0%	i	1%	10µM*	-4%
C=CCNCCOCCOc1ccc(Cl)cc1C(C)(C)C	-2%	?	i	-5%	?	-6%
COc1cc(C(=O)Nc2c(C(=O)O)[nH]c3ccc(Br)cc23)cc(OC)c1OC	-7%	40µM*	i	-1%	2%	-1%
Oc1cccc(CN2CCOCC2)c1O	2%	?	i	-20%	15%	-3%
CCOC(=O)C1=C(C)N=c2s/c(=C/c3ccco3)c(=O)n2C1c1cccc(OC)c1 (configuration not stated)	-11%	.	-3%[57.5 µM]	-8%	11µM*	-6%
Clc1ccccc1NN=Cc1ccccn1	5%	?	-12%	-3%	4µM*	-1%
CC(C)N1CCN(CCN2CC3(CCN(C(=O)CCN)CC3)OC2=O)CC1	.	18µM*	.	.	.	.
CN(C)c1nc(NCc2ccccc2)nc(N/N=C/c2ccc3c(c2)OCO3)n1	1%	-1%	i	-2%	10µM*	3%
Cc1ccc2[nH]cc(C(C(=O)O)N3CCN(c4ncc(Br)cn4)CC3)c2c1 (configuration not stated)	.	-2%	.	.	.	.
CCc1cc(Cn2nc(-c3ccccc3)cc2C(=O)NCc2ccccc2OC)on1	-4%	-18%	-15%	-6%	11µM*	-3%
Cc1ccc(S(=O)(=O)N(CC(O)CN2C(=O)NC(C)(C)C2=O)c2cccc(C)c2)cc1 (configuration not stated)	20%	-19%	i	-1%	-8%	-1%
Cc1cccc(NC(=O)NCCCCc2ccccc2)c1	14%	-3%	-11%	3%	?	4%
COC(=O)/C=C1\OCc2cc(OC)c(OCc3ccccc3)cc21	.	-16%	-8%	.	3%	.
N#Cc1cccc(-c2nccc(-n3ccnc3)n2)c1	.	25µM*	.	.	.	3%
